The campaign covered roughly 280,000 compounds. About 820 (0.29%) were called active. Inconclusive results (about 1%) are left out. The call rests on the fitted dose curve; in most records, active means well fitted curve in either direction with a large enough effect; inconclusive means small, poorly fitted or top-dose-only effect; inactive means flat fitted curve, though single readings scatter. This excerpt belongs to a sample that is enriched for actives.
Assay: Total Fluorescence Counterscreen for Inhibitors of the Interaction of Thyroid Hormone Receptor and Steroid Receptor Coregulator 2
Conditions: TRb/SRC2 Texas Red total fluorescence interference; series mostly up to 106 µM; fluorescence change, negative = quenching: at the top concentration
Text: NIH Molecular Libraries Probe Production Network [MLPCN]
NIH Chemical Genomics Center [NCGC]
Assay Provider: R. Kip Guy, St. Jude Children's Research Hospital
Thyroid receptor (TR) regulates many homeostatic processes including basal metabolism, cardiovascular function, body weight, and lipid trafficking. TR modulators are potential therapeutics for obesity and hyperlipidemias but current thyroid analogs have undesirable side effects, particularly cardiac stimulation. To identify inhibitors that specifically prevent the interaction of TR with the steroid receptor […] 2 (SRC2), a fluorescence polarization assay was screened. This assay detects interaction of the ligand-binding domain of human TRb with a Texas Red labeled SRC2 peptide, corresponding to a 20 amino acid region of the nuclear receptor interaction domain (Arnold et al., 2006). Total fluorescence (555 nm excitation and 632 nm emission) was measured to identify potential fluorescent and light absorbing compounds. Such compounds may be artifacts that interfere with the fluorescence polarization assay.
Arnold, L. A.; Estebanez-Perpina, E.; Togashi, M.; Shelat, A.; Ocasio, C. A.; McReynolds, A. C.; Nguyen, P.; Baxter, J. D.; Fletterick, R. J.; Webb, P.; Guy, R. K. A high-throughput screening method to identify small molecule inhibitors of thyroid hormone receptor coactivator binding. Sci STKE 2006, p 13.
NCGC Assay Protocol Summary:
For screening, 5 uL/well 0.6 uM TRb and 20 nM SRC2 Texas Red in protein buffer (20mM Tris hydrochloride, 100mM NaCl, 10% glycerol, 1mM EDTA, 0.01% NP-40, 1mM DTT, 1uM T3 and 5% DMSO) was dispensed into black solid 1536-well plates (Grenier) using a solenoid-based dispenser. Following transfer of 23 nL compound or DMSO vehicle by a pin tool, the plates were centrifuged 15 s at 1000 RPM and incubated 5 hr at ambient temperature. The plates were read by an Envision (Perkin Elmer) to detect fluorescence polarization of SRC2 Texas Red (555 nm excitation and 632 nm emission). Data were normalized to unbound (all components except TRb) and bound SRC2 Texas Red controls. Total fluorescence (TF) was calculated as follows: TF = S + 2P where S and P are fluorescence readings in the parallel and perpendicular channels, respectively.
Keywords: NIH Roadmap, MLPCN, MLI, MLSMR, qHTS, NCGC, qHTS, thyroid hormone receptor, steroid receptor coactivator, fluorescence polarization
On the % scale 0 is the no-effect control and ±100 the full control effect; potency means the concentration at half of the fitted maximal effect; tags describe the fitted curve by direction and shape or compound fluorescence and quenching.

| SMILES | fluorescence change, negative = quenching | Potency |
| --- | --- | --- |
| COc1cccc(-c2nc(S(=O)(=O)c3ccc(C)cc3)c(NCc3ccccc3)o2)c1 | -2.77% (inactive) |  |
| O=C(Nc1nnc(S(=O)(=O)N2CCCc3ccccc32)s1)c1cccc(F)c1 | -0.796% (inactive) |  |
| Cc1ccc(-c2noc(CSc3nnc(-c4ccc(Cl)cc4)n3C)n2)cc1 | 6.15% (inactive) |  |
| CCCNC(=O)C(CC)n1nc(CC)n2c(cc3oc(C)cc32)c1=O (stereo not drawn) |  | 22.4 µM [quencher] (active) |
| COc1ccccc1NC(=O)c1cc(S(=O)(=O)NCCc2ccccc2)ccc1F | -1.18% (inactive) |  |
| Cc1cccc(CSc2nc3ccncc3n2CC(=O)N(C)C2CCCCC2)c1 | -0.651% (inactive) |  |
| CCCCNC(=O)c1ccc2c(c1)NC(=O)C(C(C)C)N2 (stereo not drawn) |  | 0.0562 µM [quencher] (active) |
| O=C(Cn1c(=O)nc(-c2ccccc2)c2cc(Cl)ccc21)NCc1ccc(Cl)cc1 | -1.77% (inactive) |  |
| Cc1ccc(CN2CCCn3nc(C(=O)NCc4ccccc4Cl)cc3C2=O)cc1 | -1.63% (inactive) |  |
| Cc1cc2oc(=O)cc(CN3CCN(S(=O)(=O)c4cccs4)CC3)c2cc1C(C)C |  | 7.08 µM [quencher] (active) |
| CCc1ccccc1N1C(=O)CN(S(=O)(=O)CC)CC1(C)C(=O)NC1CCCCC1 (stereo not drawn) |  | 17.8 µM [quencher] (active) |
| COc1ccc(CCN2C(=O)N(c3cccc(OC)c3)C(=O)C2CC(=O)Nc2ccccc2)cc1 (stereo not drawn) | -1.82% (inactive) |  |
| Cc1ccccc1CN1C(=O)c2ccccc2Sc2ccc(C(=O)NCCCN3CCOCC3)cc21 | 0.0604% (inactive) |  |
| O=C(c1ccco1)n1nc(-c2ccc(Cl)cc2)nc1NCc1ccccc1 | 2.98% (inactive) |  |
| Cc1ccccc1-c1nc2scc(CCNC(=O)C(=O)Nc3ccc(F)cc3F)n2n1 | -1.09% (inactive) |  |
| CCCCNC(=O)CCNC(=O)c1ccc(C(C)(C)C)cc1 | -2.87% (inactive) |  |
| O=C(Nc1ccc(OC(F)(F)F)cc1)c1cc2c(=O)n3ccccc3nc2s1 | -8.23% (inactive) |  |
| CN(C(=O)CSc1nnc(NC(=O)Nc2ccccc2)s1)c1ccccc1 | -1.97% (inactive) |  |
| CCOC(=O)C1CCN(c2nc3c(S(=O)(=O)c4ccc(CC)cc4)nnn3c3ccc(Cl)cc23)CC1 | 3.96% (inactive) |  |
| COCCNc1ncnc2c1c(-c1ccccc1)cn2-c1ccc(C)c(Cl)c1 | -0.894% (inactive) |  |
| CSc1ccccc1NC(=O)CCS(=O)(=O)c1nc(-c2cccs2)cc(C(F)(F)F)n1 | -0.205% (inactive) |  |
| Cc1ccc(S(=O)(=O)N2CCCc3cc(NS(=O)(=O)c4cc(C)ccc4C)ccc32)cc1 | -1.28% (inactive) |  |
| COc1ccc(C)cc1N(CC(=O)N1CCC(C)CC1)S(=O)(=O)c1ccc(C)cc1 | 6.06% (inactive) |  |
| Cc1nn(-c2ccc(F)cc2)c(-n2cccc2)c1C(=O)N1CCN(c2ccccc2)CC1 | -1.65% (inactive) |  |

| SMILES | fluorescence change, negative = quenching | Potency |
| --- | --- | --- |
| CCC(=O)Nc1cccc(C(=O)OCc2cc(=O)n3nc(CC)sc3n2)c1 | -0.224% (inactive) |  |
| CCCN(CCC)CCNC(=O)c1ccc2c(c1)NC(=O)C(CS(=O)(=O)Cc1cccc(Br)c1)N2 (stereo not drawn) | -0.748% (inactive) |  |
| CCC(Sc1nnc(-c2ccc(OC)cc2)c(-c2ccc(OC)cc2)n1)C(=O)NC1CCCCC1 (stereo not drawn) | -0.831% (inactive) |  |
| COc1ccc(CNc2nc(-c3ccc(Cl)cc3)nn2S(=O)(=O)c2ccc(C)cc2)cc1 | -14.6% (inactive) |  |
| CCOCCCNC(=O)c1c(NC(=O)c2nc(SC)ncc2Cl)sc2c1CCCC2 | 8.52% (inactive) |  |
| CC1CCN(S(=O)(=O)c2ccc3c(c2)N(CC(=O)NCc2ccccc2Cl)C(=O)CO3)CC1 | -0.255% (inactive) |  |
| O=C(Oc1ccc([N+](=O)[O-])cc1)c1ccc(Cl)c(S(=O)(=O)N2CCCCC2)c1 |  | 0.316 µM [quencher] (active) |
| COc1cc(C(=O)NCC(c2ccc(Cl)cc2)N2CCOCC2)cc(OC)c1OC (stereo not drawn) | 0.91% (inactive) |  |
| O=C(Nc1cc(C(F)(F)F)ccc1Cl)c1ccc2c(c1)CCN2S(=O)(=O)c1ccccc1 | 1.06% (inactive) |  |
| CC(=O)N1CCCc2cc(S(=O)(=O)N3CCC(C(=O)NCc4ccc(F)cc4)CC3)ccc21 | -33.4% (inactive) |  |
| COC(=O)c1sc(=S)n(-c2ccccc2)c1N | -0.443% (inactive) |  |
| O=C(Cn1c(=O)n(Cc2cccs2)c(=O)c2cccnc21)Nc1ccc(F)cc1 | -105% [at 53 µM] (inactive) |  |
| COC(=O)c1ccc(CSc2nncn2N)cc1 | -0.734% (inactive) |  |
| Cc1c(NC(=O)C(C)(C)C)cccc1-c1nc2ccccc2s1 | 7.43% (inactive) |  |
| CC(Sc1oc(-c2ccco2)nc1S(=O)(=O)c1ccc(Br)cc1)c1ccccc1 (stereo not drawn) | 1.02% (inactive) |  |
| CCc1nnc2c3ccccc3nc(N3CCN(c4ccc(C)cc4C)CC3)n12 | -3.56% (inactive) |  |
| CN(C)S(=O)(=O)c1cccc(NC(=S)NCc2ccc3c(c2)OCO3)c1 | -3.31% (inactive) |  |
| CC1CCCN(c2nc3c(S(=O)(=O)c4ccc(C(C)C)cc4)nnn3c3ccsc23)C1 (stereo not drawn) | -1.97% (inactive) |  |
| COc1cccc(CNC(=O)c2ccc3c(c2)N(Cc2ccc(C(F)(F)F)cc2)C(=O)c2ccccc2S3)c1OC |  | 31.6 µM [quencher] (active) |
| CCCCn1cc(S(=O)(=O)c2ccc(OCC)cc2)c(=O)c2cc(OC)c(OC)cc21 | -1.29% (inactive) |  |
| COCCNC(=O)Nc1ccc2nc(-c3ccco3)c(-c3ccco3)nc2c1 |  | 28.2 µM [quencher] (active) |
| Cn1c(C(=O)Nc2cccc(C(F)(F)F)c2)cc2c(=O)n3ccccc3nc21 |  | 44.7 µM [quencher] (active) |
| CCc1cccc(C)c1Nc1c(-c2ccc(N(C)C)cc2)nc2ncccn12 | 1.78% (inactive) |  |
| COc1ccc(-c2c(C)nn3c(N4CCC(C(=O)N5CCCCC5)CC4)cc(C)nc23)cc1OC | -3.06% (inactive) |  |

Source: PubChem BioAssay AID1479 (National Center for Advancing Translational Sciences (NCATS), 2009)
